Assay results from the supplement of paper PMC6555819.

Key:
Assay in all cases: PBM binding z-score (relative to random genomic background probes); higher = stronger binding; sequences stand for … in GC…GCGATTGACAGCGTAGAATGAAGG
[1] = system: RARb homodimer (NR concentration 270 nM)
Method in brief: (§1)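 For binding z-scores, the reference was random background probes on custom Agilent 4×180K protein-binding microarrays. These arrays were incubated 1 h with ligand-free nuclear receptor dimers in PBS pH 7.4, 2% milk, 0.02% Triton X-100, 1 mM DTT, 0.2 mg/mL BSA and 0.4 mg/ml salmon testes DNA. Fluorescence was scanned after antibody detection of each partner (one per run) and regression-normalized.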

[2] = system: RARg:RXRa (NR concentration 270 nM, RXRa partner concentration 90 nM)
Method in brief: as §1

[3] = system: RARg homodimer (NR concentration 270 nM)
Method in brief: as §1

[4] = system: RXRa DBDmut IVT, anti-RXR (DBD mutation: RXRa K156A/R161A, NR concentration 90 nM)
Method in brief: as §1

[5] = system: RXRa homodimer (NR concentration 180 nM)
Method in brief: as §1

[6] = system: THRa:RXRa (NR concentration 90 nM, RXRa partner concentration 90 nM)
Method in brief: as §1

[7] = system: THRa homodimer (NR concentration 90 nM)
Method in brief: as §1

[8] = system: VDR:RXRa (NR concentration 270 nM, RXRa partner concentration 90 nM)
Method in brief: as §1

[9] = system: VDR homodimer (NR concentration 270 nM)
Method in brief: as §1

Sequence	PBM binding z-score [1]	PBM binding z-score [2]	PBM binding z-score [3]	PBM binding z-score [4]	PBM binding z-score [5]	PBM binding z-score [6]	PBM binding z-score [7]	PBM binding z-score [8]	PBM binding z-score [9]
CGTAGTTGGTCAGGAGGTCACACACCGGATATGA	4.25	5.01	4.39	0.895	4.57	3.46	2.18	3.86	3.08
CCTACTGGGGCATCAGGTCATTGATATCAACGTT	2.89	2.6	2.39	0.331	1.87	3.19	2.71	1.85	2.06
CCGACTGGGGCATAAGGTTAACATAAGCCAGCCC	1.89	2.08	1.34	-0.0628	1.45	2.08	1.06	0.684	-0.243
TCTATTAGTTGATTAGGTCAACCGAAACAGCGGA	3.09	2.8	2.68	1.55	2.1	3.1	2.74	1.94	1.2
CCAGACAGGTGAGAAGGTAACTTAGCCTCGATTA	0.632	0.486	0.577	-0.104	0.246	0.524	0.316	0.0956	0.118
ACTATTAGTTGAGACGAGGTCAACCGATAGGTTG	4.05	3.81	3.37	1.57	4.82	4.73	3.82	4.47	3.21
CCTAGTTGGTCAAGGTCACAAACGCTATAGGTAC	4	4.1	4.24	1.87	4.02	4	3.57	3.73	3.9
CGTCCAAGGTCAGAGAGGTCAGTGGATGCCGAGT	5.54	6.26	7.05	3.42	5.46	4.29	3.05	7.33	5.52
AGAATGAGGTTACCAAAGACCAGGGAAACGCTTG	0.685	2.01	1.51	1.02	2.79	2.87	0.659	1.32	0.4
CAAACTAGGTCACTGGAAGGTCAAAGTCCGCATG	5.21	7.66	6.65	1.96	5.54	4.3	2.43	5.33	3.86
TCAGACAGGTGAAGGTGACTCAGGTACGCAGTCG	1.6	0.814	0.949	0.889	0.995	1.66	0.461	1.04	0.358
CCTGCTAGGTCAATGGACAGCTAAAGCAGCTCGC	2.51	3.34	4.17	1.5	1.8	1.95	0.0455	0.586	0.153
GCATATAGGTAATACGAGGTGAAAGTCCGATTGT	0.883	0.378	0.419	0.527	0.781	4.46	1.41	0.598	-0.0522
GCCTATAGGTAATACAAGGTGAAAGTCCGATTGT	0.782	0.406	0.334	0.0892	0.582	4.25	1.06	0.256	-0.376
TCTCGGGGGACACGAAAGGTCAGAGCTCGACATC	4.59	6.13	6.61	2.14	4.9	4.19	2.07	4.39	1.57
CCTACTGGGCCAAAAAGGTCAATGATGCCGATAA	4.77	4.33	4.09	-0.0473	4.06	3.06	0.77	4.18	0.956
TCAGACAGGTGAAGATAACTCAGGTACGCAGTCG	0.661	0.712	0.748	1.15	1.13	0.737	0.4	0.709	0.623
ACTTACGGGTCACCGAGGTTATAGCACGCGTATA	4.01	6.34	5.96	2.78	7.33	4.24	1.45	7.82	4.59
CCTTACGGATCAAGGTTATAGCACGGGTGGTACG	0.857	0.538	0.518	-0.178	0.793	1.16	0.694	0.474	0.886
TATATTAGTTGAAGGGCAACCGACGAGTCCGTTT	1.37	0.983	1.22	0.547	0.884	0.415	-0.0239	0.939	1.91
CAAACTAGGTCACGAAAGGTCTAAGTCGAATGAC	3.98	5.04	5.84	1.6	4.23	4.1	1.73	3.75	0.873
CCGACTGGTGCAAGGTTACCATAACGCACAGCCA	0.979	0.462	0.421	0.0825	0.899	1.08	0.473	0.278	0.112
GCAGACAGGTGAAACGCAGGTAACTCACGGTGGC	-0.171	0.892	0.295	-0.351	0.662	0.832	-0.7	-0.56	-0.778
ACTAGCAGGCCAAGTTTGGGTCACGCAAACAAAG	2.72	3.25	2.19	-0.213	1.71	3.3	1.78	1.36	0.403
CGTCAAAGTACAAGGTAACGTAACAGAAAGCAGC	0.287	0.552	1.1	0.923	0.455	1.37	0.356	0.215	-0.157
TAGCCTAGGTCATTGGGCCAGTCTAGTACGCATC	2.48	3.76	3.79	1.52	2.52	2.67	0.501	1.98	0.896

Sequence	PBM binding z-score [1]	PBM binding z-score [2]	PBM binding z-score [3]	PBM binding z-score [4]	PBM binding z-score [5]	PBM binding z-score [6]	PBM binding z-score [7]	PBM binding z-score [8]	PBM binding z-score [9]
ACAGACAGGTGCTGAAGGTAACTCAGGCTATCAT	-0.511	-0.0198	0.00684	-0.376	-0.0891	0.3	-0.356	-0.264	-0.984
GCTTACGGGTCAAAGGTTATAGAATGAATAGAAT	3.44	6.87	5.16	2.45	9.56	3.89	0.468	5.63	1.96
CCTAGCAGGACAATCTGGGTCACTCAAGGCTTGA	2.13	1.2	1.42	0.379	1.09	3.07	0.761	0.704	0.0931
TTACCAAGGTGAAAGGTAGTTGATGCACGCCTTG	0.674	1.1	0.73	0.0303	1.67	1.73	0.341	0.524	-0.225
CCTTGCAGGCCAATCTGGGTCACTCAAGGCTTGA	2.28	1.15	1.42	0.233	0.742	3.61	0.612	0.663	-0.0782
ACACCAAGGTGATCGTGAGGTCGTTGATACTAAC	1.69	2.28	0.878	1.13	1.64	3.42	2.39	3.21	2.69
ACAGACAGGTGAGTGAAGGTAACTCAGCTGGACG	0.005	0.297	0.64	-0.506	0.428	1.51	-0.394	-0.401	-0.355
CGTCCAAGGTCAGCAGGGCAGTGAAAGCGACGTG	4.12	5.28	5.9	2.63	3.74	3.61	1.9	2.87	1.02
TTACCTAGGTGAGCTGAGGTCGTTGATCCAACTC	1.32	0.757	0.325	0.055	1.01	4.18	2.11	3.05	1.73
GGAACGAGGGCATTCGATTTGATAGCATGGCGAT	0.884	1.28	1.49	3.11	1.01	1.09	-0.234	1.73	1.9
AGTCAAAGTTCATCTAGGTAACGTAAGATATGCT	4.07	5.59	6.2	4.76	4.97	3.05	0.224	4.59	4.94
TCTATTAGTTGAAGGGCTACCGACGAGTCCGTTT	0.0763	0.0303	0.0781	1.63	0.354	-0.151	-0.0569	0.745	1.04
TGTAGTTGGTCACGGAGGTCACACACGACGGGTA	4.39	4.74	4.47	-0.214	4.76	3.6	2.44	5.47	2.45
GCTTACGGGTCAAAGGTTATAGCCTGAATAGAAT	3.15	6.87	4.5	2.7	9.3	4.01	-0.0478	5.72	1.65
GCTAGCAGGCAATTTGGGTCACTCAATGACGGGC	1.55	0.628	0.847	-0.416	0.683	2.76	0.687	0.222	-0.322
CGAACTATGTCATTGACAGGACAGTGAATAGTAA	0.32	0.772	0.637	0.491	0.127	0.297	-0.398	0.154	0.0338
TCAGACAGGTGAAGGTAACTTAGGTACGCAGTCG	0.872	0.797	0.756	1.19	1.14	1.86	0.691	1.02	0.508
CCTATTAGCTGACCATAAGGGCAACCGAAGCTCG	1.61	0.474	0.729	0.637	0.376	1.38	1.18	0.159	0.435
AGAATGAGGTTATACGTAGATCAGGCAAGAAAGT	0.646	1.78	1.11	1.62	2.14	2.26	0.402	1.46	0.719
CCTATTGGTTGACCATAAGGGCAACCGAAGCTCG	1.47	0.997	0.631	-0.724	0.512	1.62	0.504	-0.0561	-0.166
CCTGCTAGGTCAATGGTCTGCTAAAGCAGCTCGC	2.64	3.31	3.96	1.75	1.63	2.31	0.724	0.867	-0.14
CAAGCTAGGTCACGAAAGGTCAAAGTCGAATGAC	5.98	8.18	8.58	2.43	8.62	5.11	2.29	6.88	3.61
CAAACTAGGTCAAGGTCAAAGGCGGTTTGTGCCA	5.02	6.14	6.63	3.02	5.77	4.38	3.55	4.87	3.92
TATACAGTGTCAAAGGCCAGAGTACGAATGTCGA	1.59	1.53	1.65	-0.125	1.49	0.336	-0.189	0.815	0.636
CCTAGCACGCCAATCTGGGTCACTCAAGGCTTGA	1.94	0.768	0.494	0.349	0.974	2.61	0.789	0.379	0.435
CGTCCAAGCTCAGAGAGGTCAGTGAATGCCGAGT	3.56	2.72	2.99	0.551	2.36	2.19	0.794	2.2	2.2
